These results are taken from PubChem BioAssay.

Experiment [1] can be described thus: yeast TOR pathway RPL19A-GFP modulators, primary screen, cell-based, S. cerevisiae, multiplex flow cytometry (AID 1862; in the data active = percent of DMSO control GFP below about 86%;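 also: lower values mimic rapamycin by blocking the RPL19A rise seen in DMSO cells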). The note with it: S. cerevisiae RPL19A-GFP strain, flow cytometry fluorescence, 3 h; at 10 µM; stronger effect = lower value.
Experiment [2] in a line: modulators of MEP2-GFP levels in yeast, primary screen, S. cerevisiae, multiplex flow cytometry (AID 1867;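 active = GFP response, as percent of the DMSO control, above the screen-wide mean plus 3 SD, about 139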;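 also: median GFP channel fluorescence of barcode-gated MEP2-GFP cells measured by flow cytometry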). The conditions noted are these: S. cerevisiae MEP2-GFP strain, 3 h, at 10 µM, stronger effect = higher value, 100% means same as DMSO wells. Background: In flow cytometry, cells or beads pass a laser one at a time.
The nature of experiment [3]: modulators of CIT2-GFP expression in yeast, primary screen, S. cerevisiae, GFP fusion, multiplex flow cytometry (AID 1870;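 active = percent response above a set limit, the screen-wide mean plus 3 SD, cut at about 130% in these data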;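 also: barcoded CIT2-GFP strain pooled with four other GFP strains with rapamycin as positive control; median GFP fluorescence per well over plate mean of DMSO wells so 100% = DMSO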). The conditions noted are these: 3 h, at 10 µM, stronger effect = higher value.
Experiment [4] in a line: modulators of LAP4-GFP expression in yeast, primary screen, S. cerevisiae, multiplex flow cytometry (AID 1873;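 active = GFP signal, as percent of the solvent control, above the screen mean plus 3 SD, about 149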). The note with it: 3 h, at 10 µM, stronger effect = higher value.
Experiment [5] in a line: modulators of AGP1-GFP expression in yeast TOR pathway, primary screen, cell-based, multiplex flow cytometry, S. cerevisiae (AID 1887;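 active = GFP signal above the screen-wide mean plus 3 SD, that is over about 124.5% of the solvent control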;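 also: AGP1-GFP fusion strain of S. cerevisiae within a five-strain barcoded multiplex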). The conditions noted are these: 3 h, at 10 µM, stronger effect = higher value.
Experiment [6] can be described thus: inhibitors of CD8+ T cell-vesicle binding, pilot screen, LFA-1/ICAM-1 modulator project, MLPCN validation set, flow cytometry (AID 2523;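 active = response below a set limit, under 55% cells CD8-positive and vesicle-bound, and CD8 cells' 90th-percentile brightness under 279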;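 as to vesicle binding response: mean PE anti-B7-1 fluorescence of CD8+ cells relative to row control; 100% = QL9-loaded vesicles with DMSO vehicle in the same plate row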). The note with it: 2C mouse CD8+ T cells, at 7 µM, stronger effect = lower value; double positive events: measured here: CD8+/vesicle+ event percentage.
Experiment [7] addresses Integrin beta-1 (Homo sapiens) + Integrin alpha-4 (Homo sapiens) (UniProt P13612+P05556). As to the kind of experiment: inhibition of HUTS-21 binding to VLA-4, pilot screen, VLA-4 allosteric modulator project, U937 cells, HUTS-21 mAb, flow cytometry, validation set (AID 2674;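 active = inhibition above 50%, about 3 SD of the validation set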;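 also: antibody binding induced by the VLA-4 ligand LDV present at three times its Kd; 0% = LDV ligand with antibody and no compound and 100% = antibody without LDV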). The conditions noted are these: HUTS-21 LIBS mAb binding, at 6.7 µM, stronger effect = higher value, binding induced by LDV ligand.

The nature of experiment [8]: superoxide lowering in aged yeast cells, pilot screen, validation compound set (AID 2706;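 active = superoxide response below 65% of plate, a cut near 3 SD across the whole screen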;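 also: yeast exposed to compound for one week at 30 degrees C before staining; 100% = mean of all compound wells on the same plate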). The conditions noted are these: S. cerevisiae aging, superoxide DHE fluorescence; at 10 µM; stronger effect = lower value.
For experiment [9], the target named is Beta-adrenergic receptor kinase 1 (Homo sapiens) (UniProt P25098). As to the kind of experiment: GRK2 binders displacing RNA aptamer, biochemical, validation, human GRK2, bead flow cytometry (AID 488806;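 active = aptamer binding inhibition above 30%, about 3 SD of noise from non-fluorescent compounds; inactive = inhibition at or below 30%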). The conditions noted are these: bead-bound GRK2, FAM-aptamer displacement, at 10 µM, stronger effect = higher value.
Sequence of Beta-adrenergic receptor kinase 1 (Homo sapiens) (P25098 whole entry, looked up): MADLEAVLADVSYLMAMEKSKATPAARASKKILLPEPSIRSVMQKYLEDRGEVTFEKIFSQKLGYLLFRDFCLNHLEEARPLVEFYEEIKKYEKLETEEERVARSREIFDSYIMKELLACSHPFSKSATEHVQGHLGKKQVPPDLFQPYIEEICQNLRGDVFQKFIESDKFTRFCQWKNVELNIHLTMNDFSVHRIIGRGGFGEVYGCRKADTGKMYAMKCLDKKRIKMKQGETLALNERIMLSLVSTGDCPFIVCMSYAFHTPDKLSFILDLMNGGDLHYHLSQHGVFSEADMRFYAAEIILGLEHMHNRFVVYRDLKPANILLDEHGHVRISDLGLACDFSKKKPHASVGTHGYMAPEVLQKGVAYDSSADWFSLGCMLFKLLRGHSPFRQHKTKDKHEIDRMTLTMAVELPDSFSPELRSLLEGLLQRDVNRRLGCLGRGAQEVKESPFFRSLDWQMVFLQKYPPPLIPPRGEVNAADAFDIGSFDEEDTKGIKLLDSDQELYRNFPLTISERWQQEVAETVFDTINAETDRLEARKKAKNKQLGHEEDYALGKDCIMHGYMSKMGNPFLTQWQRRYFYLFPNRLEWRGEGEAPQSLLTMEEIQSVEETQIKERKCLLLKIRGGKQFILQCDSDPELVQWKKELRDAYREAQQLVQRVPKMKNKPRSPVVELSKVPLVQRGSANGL
In experiment [10] the target is Beta-2 adrenergic receptor (Homo sapiens) (UniProt P07550). The experiment can be described thus: beta2AR agonists driving receptor internalization, pilot screen, cell-based, FAP fluorogen, flow cytometry, validation set (AID 504459;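 active = percent response above 42, roughly 3 SD of non-fluorescent test compounds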;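 also: agonist-driven loss of surface beta2AR via internalization measured by FAP dye flow cytometry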). The note with it: Am2.2-beta2AR cells, FAP surface receptor flow cytometry; at 10 µM; stronger effect = higher value.
Sequence of Beta-2 adrenergic receptor (Homo sapiens) (P07550 whole entry, looked up): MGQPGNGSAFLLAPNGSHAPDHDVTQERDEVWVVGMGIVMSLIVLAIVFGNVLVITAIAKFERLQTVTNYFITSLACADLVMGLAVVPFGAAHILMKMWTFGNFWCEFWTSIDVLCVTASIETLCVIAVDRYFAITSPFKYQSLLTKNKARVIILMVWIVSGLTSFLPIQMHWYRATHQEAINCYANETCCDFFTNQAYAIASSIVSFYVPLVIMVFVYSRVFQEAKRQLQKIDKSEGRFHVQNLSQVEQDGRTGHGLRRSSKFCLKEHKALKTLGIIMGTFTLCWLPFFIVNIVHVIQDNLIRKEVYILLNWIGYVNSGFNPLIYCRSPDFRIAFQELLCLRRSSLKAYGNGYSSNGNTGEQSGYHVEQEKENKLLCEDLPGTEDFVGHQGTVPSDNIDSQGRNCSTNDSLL
Experiment [11] addresses AP-2 complex subunit beta (Homo sapiens) (UniProt P63010). As to the kind of experiment: inhibitors of arrestin peptide binding to AP2, pilot screen, biochemical, validation set, GST-AP2 beads, flow cytometry (AID 504541;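 active = inhibition above 54%, about 3 SD of non-fluorescent compounds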;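 also: AP2 carries R879A mutation and is captured from E. coli lysate; bead-bound FITC arrestin peptide fluorescence measuring arrestin peptide binding to AP2; 0% = DMSO wells and 100% = excess unlabeled arrestin peptide control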). The conditions noted are these: FITC arrestin peptide, at 10 µM, stronger effect = higher value, AP2 beta2 appendage fragment, R879A mutant.
Experiment [12] is described as follows: yeast V-ATPase proton transport modulators, S. cerevisiae, pHLuorin, HTS validation (AID 504600; in the data active = response above about 15%;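 also: plate controls were DMSO for no effect and reference compound for full effect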). The note with it: S. cerevisiae pHLuorin cytosolic pH, at 10 µM, stronger effect = higher value.
The subject of experiment [13] is anti-desmoglein-3 scFv antibody binding to human DSG3. As to the kind of experiment: inhibitors of anti-DSG3 scFv binding to DSG3, pilot screen, biochemical, validation compound set, bead-based, flow cytometry (AID 588368;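 active = binding below the plate cutoff, the plate median minus 3 SD, with a reading above zero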;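 also: signal is the median channel fluorescence of bead-bound GFP antibody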). The conditions noted are these: Protein G beads, DSG3-Fc, scFv-GFP binding, at 10 µM, stronger effect = lower value.
The nature of experiment [14]: inhibitors of fungal efflux pumps CDR1, CDR2, MDR1, pilot screen, validation compound set, multiplex, phenotypic (AID 588506).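 Also: Nile Red retained in cells so higher fluorescence means more efflux inhibition; 0 = negative control wells and 1 = enniatin B 25 µM full block.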 The conditions noted are these: S. cerevisiae pump-expressing triplex, Nile Red efflux flow cytometry; at 10 µM; stronger effect = higher value; the pumps come from Candida albicans.
Experiment [15] concerns the target ATP-binding cassette sub-family B member 6 (Homo sapiens) (UniProt Q9NP58). As to the kind of experiment: ABCB6 transporter inhibitors, pilot screen, K562-ABCB6 cells, flow cytometry, validation set (AID 588550;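 active = inhibition above the screen-wide mean plus 3 SD, about 51%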;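 also: 0% = DMSO wells and 100% = benzethonium chloride 70 µM positive control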). The note with it: K562-ABCB6 porphyrin accumulation, 1 h, at 10 µM, stronger effect = higher value.
Experiment [16] can be described thus: promoters of myeloid differentiation in arrested cells, primary screen, cell-based, GFP/MAC1 double positive, flow cytometry, validation set (AID 588685;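 active = differentiation response of at least 50%, scaled between solvent and reference control, from cells with both markers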;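 also: compound exposure lasts four days before antibody staining and flow analysis; 0% = DMSO wells and 100% = 5 µM fulvestrant positive control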). The note with it: ER-HoxA9 marrow cells, stronger effect = higher value, normalized: vehicle 0, fulvestrant 100.

Records with an inconclusive call do not appear. Calls of active or inactive are those of the source.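 The calls were made as follows, unless noted: active = efflux inhibition above 0.42, the validation set average plus 4 SD; inconclusive = no clear call, values can overlap the other calls; inactive = the rest.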

Sequence of ATP-binding cassette sub-family B member 6 (Homo sapiens) (Q9NP58 whole entry, looked up): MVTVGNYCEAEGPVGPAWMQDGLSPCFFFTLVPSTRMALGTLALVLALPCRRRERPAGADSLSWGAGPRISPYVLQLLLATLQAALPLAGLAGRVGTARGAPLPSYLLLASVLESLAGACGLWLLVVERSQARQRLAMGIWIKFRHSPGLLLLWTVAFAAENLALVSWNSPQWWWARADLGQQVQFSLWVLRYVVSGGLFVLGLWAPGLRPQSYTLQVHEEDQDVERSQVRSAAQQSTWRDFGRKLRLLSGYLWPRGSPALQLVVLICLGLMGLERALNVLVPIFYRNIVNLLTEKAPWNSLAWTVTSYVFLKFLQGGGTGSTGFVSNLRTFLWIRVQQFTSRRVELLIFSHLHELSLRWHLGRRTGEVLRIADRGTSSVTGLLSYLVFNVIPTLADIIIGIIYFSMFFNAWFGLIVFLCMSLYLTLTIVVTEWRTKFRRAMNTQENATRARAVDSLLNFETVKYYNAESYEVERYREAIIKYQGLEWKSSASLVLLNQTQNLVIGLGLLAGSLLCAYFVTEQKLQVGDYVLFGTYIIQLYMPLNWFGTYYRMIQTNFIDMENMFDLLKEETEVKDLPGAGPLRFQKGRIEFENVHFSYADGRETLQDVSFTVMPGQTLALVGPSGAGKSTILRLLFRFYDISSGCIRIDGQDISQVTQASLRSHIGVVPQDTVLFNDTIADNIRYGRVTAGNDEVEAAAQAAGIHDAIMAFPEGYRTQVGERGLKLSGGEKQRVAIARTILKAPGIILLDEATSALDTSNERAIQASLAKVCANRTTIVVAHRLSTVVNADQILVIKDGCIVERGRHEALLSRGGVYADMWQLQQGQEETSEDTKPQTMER
Sequence of Integrin beta-1 (Homo sapiens) + Integrin alpha-4 (Homo sapiens) (P05556 whole entry, looked up): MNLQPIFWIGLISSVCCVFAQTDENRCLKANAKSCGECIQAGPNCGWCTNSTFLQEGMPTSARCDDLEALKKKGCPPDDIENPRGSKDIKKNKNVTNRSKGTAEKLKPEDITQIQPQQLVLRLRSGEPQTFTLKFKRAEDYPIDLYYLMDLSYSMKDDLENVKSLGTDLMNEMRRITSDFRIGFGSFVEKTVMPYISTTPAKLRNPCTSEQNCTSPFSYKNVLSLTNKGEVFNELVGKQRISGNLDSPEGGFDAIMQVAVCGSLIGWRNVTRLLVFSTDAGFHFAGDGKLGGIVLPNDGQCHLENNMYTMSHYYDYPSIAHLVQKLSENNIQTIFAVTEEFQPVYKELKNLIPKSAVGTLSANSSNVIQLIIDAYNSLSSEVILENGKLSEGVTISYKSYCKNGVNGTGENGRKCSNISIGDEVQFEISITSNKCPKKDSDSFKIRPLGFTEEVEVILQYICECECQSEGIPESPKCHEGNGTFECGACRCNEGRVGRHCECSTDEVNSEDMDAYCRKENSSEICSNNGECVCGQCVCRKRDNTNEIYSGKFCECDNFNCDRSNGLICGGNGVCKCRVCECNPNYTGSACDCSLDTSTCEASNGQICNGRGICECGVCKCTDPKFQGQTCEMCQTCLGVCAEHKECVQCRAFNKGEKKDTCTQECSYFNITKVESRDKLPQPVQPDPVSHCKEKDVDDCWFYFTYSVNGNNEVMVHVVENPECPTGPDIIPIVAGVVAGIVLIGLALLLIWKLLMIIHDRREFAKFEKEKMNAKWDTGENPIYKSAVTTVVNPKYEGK
Sequence of Integrin beta-1 (Homo sapiens) + Integrin alpha-4 (Homo sapiens) (P13612 whole entry, looked up): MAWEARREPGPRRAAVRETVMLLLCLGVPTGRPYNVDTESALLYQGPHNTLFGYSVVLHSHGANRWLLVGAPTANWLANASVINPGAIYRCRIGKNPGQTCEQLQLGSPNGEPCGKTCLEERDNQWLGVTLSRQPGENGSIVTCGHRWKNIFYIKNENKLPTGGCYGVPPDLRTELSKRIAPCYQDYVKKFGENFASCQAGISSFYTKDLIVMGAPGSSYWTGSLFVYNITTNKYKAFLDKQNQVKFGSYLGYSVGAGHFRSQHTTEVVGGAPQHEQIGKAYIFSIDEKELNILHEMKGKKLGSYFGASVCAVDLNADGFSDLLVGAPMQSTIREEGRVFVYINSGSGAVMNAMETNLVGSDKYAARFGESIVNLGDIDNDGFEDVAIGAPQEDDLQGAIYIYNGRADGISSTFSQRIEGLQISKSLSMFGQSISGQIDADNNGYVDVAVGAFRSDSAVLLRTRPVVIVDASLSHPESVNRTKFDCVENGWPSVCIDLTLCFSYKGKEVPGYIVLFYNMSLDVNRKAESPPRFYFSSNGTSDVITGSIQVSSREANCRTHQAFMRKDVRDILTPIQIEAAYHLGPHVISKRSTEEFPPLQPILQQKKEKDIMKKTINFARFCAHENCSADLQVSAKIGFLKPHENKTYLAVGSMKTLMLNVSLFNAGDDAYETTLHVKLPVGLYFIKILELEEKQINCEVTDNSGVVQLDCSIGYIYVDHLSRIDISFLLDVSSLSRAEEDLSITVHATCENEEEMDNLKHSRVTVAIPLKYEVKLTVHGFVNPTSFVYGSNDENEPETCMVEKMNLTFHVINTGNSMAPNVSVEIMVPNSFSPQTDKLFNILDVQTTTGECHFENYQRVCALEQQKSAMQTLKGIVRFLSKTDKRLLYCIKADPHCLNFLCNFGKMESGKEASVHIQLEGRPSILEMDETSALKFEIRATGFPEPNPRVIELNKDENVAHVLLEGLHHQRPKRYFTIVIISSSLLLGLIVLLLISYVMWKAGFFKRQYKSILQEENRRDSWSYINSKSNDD
Sequence of AP-2 complex subunit beta (Homo sapiens) (P63010 whole entry, looked up, the tested form may be a part, one chain of several): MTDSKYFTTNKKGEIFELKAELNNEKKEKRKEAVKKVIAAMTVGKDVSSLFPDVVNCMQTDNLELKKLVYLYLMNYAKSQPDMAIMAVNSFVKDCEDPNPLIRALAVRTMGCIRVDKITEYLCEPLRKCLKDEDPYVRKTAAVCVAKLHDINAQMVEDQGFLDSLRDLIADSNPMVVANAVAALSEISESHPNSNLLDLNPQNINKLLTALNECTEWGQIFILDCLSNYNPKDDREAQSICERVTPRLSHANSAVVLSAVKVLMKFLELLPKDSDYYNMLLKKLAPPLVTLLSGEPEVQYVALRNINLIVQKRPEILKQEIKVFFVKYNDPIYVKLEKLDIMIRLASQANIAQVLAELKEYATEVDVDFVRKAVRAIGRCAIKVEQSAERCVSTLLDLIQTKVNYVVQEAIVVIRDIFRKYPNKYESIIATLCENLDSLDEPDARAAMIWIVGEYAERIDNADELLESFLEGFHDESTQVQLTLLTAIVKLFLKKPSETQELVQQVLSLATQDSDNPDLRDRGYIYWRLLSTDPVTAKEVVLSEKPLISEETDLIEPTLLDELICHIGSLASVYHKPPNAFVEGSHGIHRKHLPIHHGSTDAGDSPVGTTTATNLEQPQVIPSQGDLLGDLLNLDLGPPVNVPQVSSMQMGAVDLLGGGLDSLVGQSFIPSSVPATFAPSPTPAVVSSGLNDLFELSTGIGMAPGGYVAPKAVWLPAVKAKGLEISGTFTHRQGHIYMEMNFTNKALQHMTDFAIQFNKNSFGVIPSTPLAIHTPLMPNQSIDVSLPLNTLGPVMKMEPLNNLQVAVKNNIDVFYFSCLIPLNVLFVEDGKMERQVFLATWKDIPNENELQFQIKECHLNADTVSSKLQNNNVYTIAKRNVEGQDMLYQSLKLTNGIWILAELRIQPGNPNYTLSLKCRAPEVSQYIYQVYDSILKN

Usually inhibition stands for the relative decrease from the control value, in per cent. For `Clc1ccc(CCNc2ncnc3nc[nH]c23)cc1`, in experiment [1], the percent of DMSO control GFP is 97.4% (inactive). The values for the GFP response vs DMSO in [2] and in [4] were 108% (inactive) and 105% (inactive), respectively. Besides, the percent response of DMSO control in experiment [3] is 92% (inactive). Also, the GFP response, % of DMSO in [5] is 99.7% (inactive). In experiment [6], this molecule gave a double positive events of 60.8%. Moreover, in experiment [6], the vesicle binding response is 127% (inactive). Further, the inhibition in [7] was 0.94% (inactive); in experiment [11] it was 5.59% (inactive); in [15], 10% (inactive). For the same molecule, the superoxide response (% of plate) in experiment [8] is 108% (inactive). Also, in experiment [9], the aptamer binding inhibition was 4% (inactive). The response in experiment [10] was -5.61% (inactive); in experiment [12], -0.06% (inactive). Besides, in experiment [13], the binding (% of control) is 97.2% (inactive). For the same molecule, in experiment [14], the efflux inhibition (fraction of control) was 0.08 (inactive). The differentiation response in experiment [16] is -0.8% (inactive).

As for `COc1ccc2nc(S(=O)Cc3ncc(C)c(OC)c3C)[nH]c2c1` (stereo not given), the percent of DMSO control GFP in experiment [1] was 107% (inactive). Moreover, the GFP response vs DMSO in experiment [2] was 105% (inactive); in [4], 95.9% (inactive). In addition, the percent response of DMSO control in experiment [3] is 99.7% (inactive). For the same molecule, the GFP response, % of DMSO in experiment [5] was 97.1% (inactive). The same molecule had a double positive events in experiment [6] of 60.4%. For the same molecule, the vesicle binding response in experiment [6] was 131% (inactive). Besides, the inhibition was -13.2% (inactive) in [7], -8.15% (inactive) in experiment [11] and -7% (inactive) in [15]. The superoxide response (% of plate) in experiment [8] was 84.9% (inactive). Further, the aptamer binding inhibition in experiment [9] is 2% (inactive). In addition, the response is 24.8% (inactive) in experiment [10] and 0.81% (inactive) in [12]. Also, the binding (% of control) in experiment [13] is 104% (inactive). In addition, in [14], the efflux inhibition (fraction of control) is -0.16 (inactive). Also, the differentiation response in experiment [16] was 52.5% (active).

Regarding `CC1(C#CC[N+]2(C)CCCCC2)CCC2C(O1)c1ccccc1OC2(C)C` (stereo not given), the percent of DMSO control GFP in experiment [1] was 103% (inactive). Further, the values for the GFP response vs DMSO in experiment [2] and in experiment [4] were 102% (inactive) and 91.5% (inactive), respectively. Further, the percent response of DMSO control in [3] was 107% (inactive). Moreover, the GFP response, % of DMSO in [5] is 106% (inactive). The molecule further showed a double positive events in experiment [6] of 60.2%. The vesicle binding response in experiment [6] is 95.6% (inactive). Besides, the inhibition was -6.45% (inactive) in experiment [7], -11.4% (inactive) in experiment [11] and -6% (inactive) in experiment [15]. The superoxide response (% of plate) in [8] was 101% (inactive). In addition, the aptamer binding inhibition in experiment [9] is -11% (inactive). For the same molecule, the response in experiment [10] is 5.86% (inactive); in [12], 2.59% (inactive). The binding (% of control) in experiment [13] was 101% (inactive). For the same molecule, in experiment [14], the efflux inhibition (fraction of control) is 0.07 (inactive). Moreover, the differentiation response in experiment [16] was -10.4% (inactive).

Turning to `Cc1cnc(NC(=O)C2=C(O)c3ccccc3S(=O)(=O)N2C)s1`, in experiment [1], the percent of DMSO control GFP is 107% (inactive). Further, the GFP response vs DMSO was 112% (inactive) in experiment [2] and 80.8% (inactive) in experiment [4]. In addition, in experiment [3], the percent response of DMSO control is 88.4% (inactive). In addition, the GFP response, % of DMSO in [5] is 92.9% (inactive). The molecule further yielded a double positive events in [6] of 65.2%. The vesicle binding response in [6] was 958% (inactive). Besides, the results for the inhibition in experiment [7], in experiment [11] and in [15] were -6.68% (inactive), 8.13% (inactive) and 14% (inactive), respectively. The superoxide response (% of plate) in experiment [8] was 109% (inactive). Further, the aptamer binding inhibition in experiment [9] is 3% (inactive). Also, the response in experiment [10] was 1.12% (inactive); in experiment [12], 1.87% (inactive). Also, the binding (% of control) in experiment [13] is 93.7% (inactive). For the same molecule, the efflux inhibition (fraction of control) in experiment [14] was 0.27 (inactive). In addition, the differentiation response in [16] was 12% (inactive).

Consider `COc1ccccc1N1C(=O)C2CC(C)=C(C)CC2C1=O` (stereo not given), for which the percent of DMSO control GFP in experiment [1] is 103% (inactive). In addition, the results for the GFP response vs DMSO in experiment [2] and in [4] were 102% (inactive) and 85.2% (inactive), respectively. The percent response of DMSO control in experiment [3] was 99.3% (inactive). Moreover, the GFP response, % of DMSO in experiment [5] was 104% (inactive). The molecule further registered a double positive events in experiment [6] of 63%. The vesicle binding response in experiment [6] is 164% (inactive). Also, the inhibition was 19.7% (inactive) in [7], -31.7% (inactive) in experiment [11] and 4% (inactive) in experiment [15]. For the same molecule, in experiment [8], the superoxide response (% of plate) was 109% (inactive). Also, the aptamer binding inhibition in [9] is 11% (inactive). For the same molecule, the response in experiment [10] was 4.23% (inactive); in experiment [12], 2.17% (inactive). Also, the binding (% of control) in experiment [13] is 99% (inactive). In experiment [14], the efflux inhibition (fraction of control) was -0.06 (inactive). For the same molecule, the differentiation response in experiment [16] was -3.4% (inactive).
